The text below walks through data of PubChem BioAssay (NCATS).

Results filed as inconclusive are left out. The source made the active and inactive calls. Calls come from the whole dose curve; as a rule, active = well fitted cell-killing curve with a large enough effect; inconclusive = small, poorly fitted or top-dose-only effect, or effect the other way; inactive = no such curve, though single readings can be large or run the other way.
Potency is the fitted concentration of half-maximal effect.

The nature of the first experiment: Quantitative High-Throughput drug screen in 47 multiple myeloma cell lines against the NCATS MIPE library collection: JIM1_ECACC cell viability assay (AID 1918964). The note with it: JIM1 myeloma viability, CellTiter-Glo ATP luminescence, 48 h; series mostly up to 45.8 µM. A digest of the protocol:
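Myeloma cells (500 per well) were exposed to MIPE 4.0 compounds by pin transfer and incubated 48 hours at 37C, 5% CO2. Viability was read as ATP by CellTiter-Glo luminescence, normalised to DMSO (100%) and media-only (0%) wells.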
Take `Cc1ccc(C(N)=O)cc1Nc1nccc(-c2cn(C(C)C)c3cnccc23)n1`: the Potency was 2350 nM (active). Same read-out and setting: with `N#CCNC(=O)c1ccc(-c2ccnc(Nc3ccc(N4CCOCC4)cc3)n2)cc1` the entry was “inactive”; with `C#Cc1cccc(Nc2ncnc3cc(OC)c(OCCCCCCC(=O)NO)cc23)c1`, 66.2 nM (active).

With `CN(c1ncccc1CNc1nc(Nc2ccc3c(c2)CC(=O)N3)ncc1C(F)(F)F)S(C)(=O)=O`, the Potency was 3320 nM (active).

As for `COC(=O)C[C@](O)(CCCC(C)(C)O)C(=O)O[C@@H]1C(OC)=C[C@]23CCCN2CCc2cc4c(cc2[C@H]13)OCO4`, the Potency entry was “inactive”. Consider `CCN(CC)CCCCNc1ncc2cc(-c3cc(OC)cc(OC)c3)c(NC(=O)NC(C)(C)C)nc2n1`, for which the Potency is 20900 nM (active). Still for that read-out and setting: for `Cc1ccc(NC(=O)C2(c3ccc4c(c3)OC(F)(F)O4)CC2)nc1-c1cccc(C(=O)O)c1` the value was 41.8 nM (active); for `O=C(CCCCCCNC(=O)c1cnc(N(c2ccccc2)c2ccccc2)nc1)NO`, 4690 nM (active). On the same count and under the same terms, with `O=C(CCCCCCC(=O)Nc1ccc([C@H]2O[C@@H](CSc3nc(-c4ccccc4)c(-c4ccccc4)o3)C[C@@H](c3ccc(CO)cc3)O2)cc1)NO` the entry was “inactive”; with `COc1ccc(OC)c(-c2nnc3ccc(-c4ccc(OC)c(O[C@@H]5CCOC5)c4)nn23)c1`, 8330 nM (active); with `COc1cc(C(C)C)c2c(c1)S(=O)(=O)N(COc1cc(=O)n3cccc(OCCN4CCCCC4)c3n1)C2=O`, 18700 nM (active). The same measure, in the same setting: with `C[C@@H](Oc1cc(-c2cnn(C3CCNCC3)c2)cnc1N)c1c(Cl)ccc(F)c1Cl` the figure was 3720 nM (active). `CCN1CCN(CC(=O)Nc2ccc(-c3cccc4c(=O)cc(N5CCOCC5)oc34)c3sc4ccccc4c23)CC1`: the Potency was 469 nM (active).

On to `OCc1ccc(-c2ccc(-c3ccc(CO)s3)o2)s1`, for which the Potency entry is “inactive”. The same measure, in the same setting: for `O=C(c1ccc(Nc2nccc(-c3cc4ccccc4s3)n2)cc1)N1CCC(N2CCCC2)CC1` the value was 4690 nM (active); for `O=C(Nc1cn[nH]c1-c1nc2ccc(CN3CCOCC3)cc2[nH]1)NC1CC1`, 2090 nM (active); for `CC(C)c1ccc(Cn2ccc3c4c(N)nc(NC5CC5)nc4ccc32)cc1`, 1870 nM (active). Turning to `COc1cc2c(cc1-c1c(C)noc1C)ncc1[nH]c(=O)n([C@H](C)c3ccccn3)c12`, the Potency was 5900 nM (active). The same measure, in the same setting: with `OCCCNc1cc(-c2ccnc(Nc3cccc(Cl)c3)n2)ccn1` the figure was 52.6 nM (active); with `C[C@H]1C[C@@H]2[C@@H]([C@@H](O)C[C@@]3(C)[C@H]2CC[C@]3(O)C(=O)CO)[C@@]2(C)C=CC(=O)C=C12`, “inactive”; with `NC(=O)Nc1cc(-c2cccc(F)c2)sc1C(=O)N[C@H]1CCCNC1`, 105 nM (active). `COc1cc2c(Oc3ccc(NC(=O)C4(C(=O)Nc5ccc(F)cc5)CC4)cc3F)ccnc2cc1OCCCN1CCOCC1`: the Potency is 1660 nM (active).

As for `O=C(Cc1ccc(-c2ccc(OCCN3CCOCC3)cc2)cn1)NCc1ccccc1`, the Potency was 7.4 nM (active).

Another experiment is described as follows: Quantitative High-Throughput drug screen in 47 multiple myeloma cell lines against the NCATS MIPE library collection: INA6_PLB cell viability assay (AID 1918965; note: nearly all actives have a fitted effect of over 55% in size). Conditions: INA6 myeloma viability, CellTiter-Glo ATP luminescence, 48 h; series mostly up to 45.8 µM. In outline:
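Steps: seed 500 cells per well; pin-transfer MIPE 4.0 library; incubate 48 h at 37C, 5% CO2, humidified; add CellTiter-Glo, 5 min room temperature; read luminescence.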
Background: ATP-based viability assays read luminescence as a measure of living cells.
Take `Cc1ccc(C(N)=O)cc1Nc1nccc(-c2cn(C(C)C)c3cnccc23)n1`: the Potency is 2640 nM (active). On the same count and under the same terms, for `N#CCNC(=O)c1ccc(-c2ccnc(Nc3ccc(N4CCOCC4)cc3)n2)cc1` the value was 1320 nM (active); for `c1ccc2c(CCNc3ccc(Nc4ccncc4)cc3)c[nH]c2c1`, 23500 nM (active); for `C#Cc1cccc(Nc2ncnc3cc(OC)c(OCCCCCCC(=O)NO)cc23)c1`, 16.6 nM (active). As to `CN(c1ncccc1CNc1nc(Nc2ccc3c(c2)CC(=O)N3)ncc1C(F)(F)F)S(C)(=O)=O`, the Potency is 2640 nM (active). On the same count and under the same terms, for `O=C1CCC[C@@H]2[C@H]3CCC[N+]4([O-])CCC[C@@H](CN12)[C@@H]34` (stereo partly specified) the value was “inactive”. Still for that read-out and setting: with `CCN(CC)CCCCNc1ncc2cc(-c3cc(OC)cc(OC)c3)c(NC(=O)NC(C)(C)C)nc2n1` the figure was 16600 nM (active); with `CCCCN1CCC(CNC(=O)c2c3n(c4ccccc24)CCCO3)CC1`, 16600 nM (active); with `Fc1cc(-c2cccc3ncc(-c4cnn(C5CCNCC5)c4)nc23)cc(F)c1CN1CCOCC1`, 4180 nM (active). The same measure, in the same setting: for `O=C(CCCCCCC(=O)Nc1ccc([C@H]2O[C@@H](CSc3nc(-c4ccccc4)c(-c4ccccc4)o3)C[C@@H](c3ccc(CO)cc3)O2)cc1)NO` the value was 5260 nM (active); for `COc1ccc(OC)c(-c2nnc3ccc(-c4ccc(OC)c(O[C@@H]5CCOC5)c4)nn23)c1`, 5900 nM (active). Consider `C[C@@H](Oc1cc(-c2cnn(C3CCNCC3)c2)cnc1N)c1c(Cl)ccc(F)c1Cl`, for which the Potency was 4690 nM (active).

For `OCc1ccc(-c2ccc(-c3ccc(CO)s3)o2)s1`, the Potency is 2640 nM (active).

With `O=C(c1ccc(Nc2nccc(-c3cc4ccccc4s3)n2)cc1)N1CCC(N2CCCC2)CC1`, the Potency was 1660 nM (active). Same read-out and setting: with `O=C(Nc1cn[nH]c1-c1nc2ccc(CN3CCOCC3)cc2[nH]1)NC1CC1` the figure was 148 nM (active); with `CC(C)c1ccc(Cn2ccc3c4c(N)nc(NC5CC5)nc4ccc32)cc1`, 1480 nM (active); with `COc1cc2c(cc1-c1c(C)noc1C)ncc1[nH]c(=O)n([C@H](C)c3ccccn3)c12`, 264 nM (active). Same read-out and setting: with `OCCCNc1cc(-c2ccnc(Nc3cccc(Cl)c3)n2)ccn1` the figure was 26.4 nM (active); with `NC(=O)Nc1cc(-c2cccc(F)c2)sc1C(=O)N[C@H]1CCCNC1`, 59 nM (active). On the same count and under the same terms, with `Nc1nccc(Oc2ccc(NC(=O)c3c[nH]cc(-c4ccc(F)cc4)c3=O)cc2F)c1Cl` the figure was 18700 nM (active). Take `COc1cc2c(Oc3ccc(NC(=O)C4(C(=O)Nc5ccc(F)cc5)CC4)cc3F)ccnc2cc1OCCCN1CCOCC1`: the Potency was 7430 nM (active).

For the compound `COC(=O)C1=C(C)NC(C)=C(C(=O)OCCN2CCN(C(c3ccccc3)c3ccccc3)CC2)C1c1cccc([N+](=O)[O-])c1` (stereo unspecified), the Potency entry is “inactive”. Still for that read-out and setting: for `O=C(Cc1ccc(-c2ccc(OCCN3CCOCC3)cc2)cn1)NCc1ccccc1` the value was 16.6 nM (active).
